# According to the supplement of paper PMC8728848:
# This excerpt belongs to a sample that is enriched for the strongest signals.
# How the values were obtained:
# Test in all cases: glycan array binding signal (z-score within array); higher = stronger binding
# Settings in all cases: glycan notation: IUPAC condensed, linker removed
# [1] = target: Fuc(a1-2)Gal(b1-3)GlcNAc(b1-3)Gal(b1-4)Glc
# Summary of the method: (§1)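 Arrays were curated from the Consortium for Functional Glycomics database, 3228 in total, and kept only where the protein sequence was available. Binding is expressed as a within-array Z-score. This score was averaged across arrays of the same protein sequence at different concentrations or buffers and across linkers, and negative values can be read as non-binding.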
# [2] = target: Fuc(a1-2)Gal(b1-3)[Fuc(a1-4)]GlcNAc(b1-2)Man(a1-3)[Fuc(a1-2)Gal(b1-3)[Fuc(a1-4)]GlcNAc(b1-2)Man(a1-6)]Man(b1-4)GlcNAc(b1-4)GlcNAc
# Summary of the method: as §1
# Fuc(a1-2)Gal(b1-4)Glc6S = target: Fuc(a1-2)Gal(b1-4)Glc6S
# Summary of the method: as §1
# [3] = target: Fuc(a1-2)Gal(b1-4)[Fuc(a1-3)]GlcNAc
# Summary of the method: as §1
# [4] = target: Fuc(a1-2)Gal(b1-4)[Fuc(a1-3)]GlcNAc(b1-2)Man(a1-3)[Fuc(a1-2)Gal(b1-4)[Fuc(a1-3)]GlcNAc(b1-2)Man(a1-6)]Man(b1-4)GlcNAc(b1-4)GlcNAc
# Summary of the method: as §1
# [5] = target: Fuc(a1-2)Gal(b1-4)[Fuc(a1-3)]GlcNAc(b1-3)Gal(b1-4)[Fuc(a1-3)]GlcNAc(b1-3)Gal(b1-4)[Fuc(a1-3)]GlcNAc
# Summary of the method: as §1
# [6] = target: Fuc(a1-2)[Gal(a1-3)]Gal(b1-4)Glc
# Summary of the method: as §1
# [7] = target: Fuc(a1-3)[Gal(b1-4)]GlcNAc(b1-4)Gal(b1-4)[Fuc(a1-3)]GlcNAc(b1-4)Gal(b1-4)[Fuc(a1-3)]GlcNAc
# Summary of the method: as §1
# [8] = target: Fuc(a1-3)[Neu5Ac(a2-3)]Gal(b1-4)GlcNAc(b1-3)GalNAc
# Summary of the method: as §1
# Fuc(a1-4)GlcNAc = target: Fuc(a1-4)GlcNAc
# Summary of the method: as §1
# [9] = target: Gal(a1-3)Gal(b1-4)[Fuc(a1-3)]GlcNAc(b1-2)Man(a1-3)[Gal(a1-3)Gal(b1-4)[Fuc(a1-3)]GlcNAc(b1-2)Man(a1-6)]Man(b1-4)GlcNAc(b1-4)GlcNAc
# Summary of the method: as §1
# Gal(a1-3)GalNAc = target: Gal(a1-3)GalNAc
# Summary of the method: as §1
# Gal(b1-3)GlcNAc = target: Gal(b1-3)GlcNAc
# Summary of the method: as §1
# [10] = target: Gal(b1-4)GlcNAc(b1-2)Man(a1-3)[Man(a1-6)]Man(b1-4)GlcNAc(b1-4)GlcNAc
# Summary of the method: as §1
# [11] = target: Gal(b1-4)GlcNAc(b1-2)[Gal(b1-4)GlcNAc(b1-4)]Man(a1-3)[Gal(b1-4)GlcNAc(b1-2)Man(a1-6)]Man(b1-4)GlcNAc(b1-4)GlcNAc
# Summary of the method: as §1
# Gal4S6S(b1-4)GlcNAc = target: Gal4S6S(b1-4)GlcNAc
# Summary of the method: as §1
# [12] = target: GlcNAc(a1-4)Gal(b1-4)GlcNAc
# Summary of the method: as §1
# [13] = target: GlcNAc(b1-2)Man(a1-3)[GlcNAc(b1-2)Man(a1-6)]Man(b1-4)GlcNAc(b1-4)[Fuc(a1-6)]GlcNAc
# Summary of the method: as §1
# GlcNAc(b1-3)Gal = target: GlcNAc(b1-3)Gal
# Summary of the method: as §1
# [14] = target: GlcNAc(b1-3)[GlcNAc(b1-6)]Gal(b1-4)GlcNAc
# Summary of the method: as §1
# [15] = target: Man(a1-2)Man(a1-2)Man(a1-6)[Man(a1-3)]Man
# Summary of the method: as §1
# [16] = target: Man(a1-2)Man(a1-3)[Man(a1-2)Man(a1-6)]Man
# Summary of the method: as §1
# [17] = target: Man(a1-2)Man(a1-3)[Man(a1-2)Man(a1-6)]Man(a1-6)[Man(a1-2)Man(a1-2)Man(a1-3)]Man
# Summary of the method: as §1
# [18] = target: Man(a1-2)Man(a1-3)[Man(a1-6)]Man(a1-6)[Man(a1-2)Man(a1-3)]Man(b1-4)GlcNAc(b1-4)GlcNAc
# Summary of the method: as §1
# [19] = target: Man(a1-2)Man(a1-6)[Man(a1-3)]Man(a1-6)[Man(a1-2)Man(a1-2)Man(a1-3)]Man
# Summary of the method: as §1
# [20] = target: Man(a1-2)Man(a1-6)[Man(a1-3)]Man(a1-6)[Man(a1-2)Man(a1-2)Man(a1-3)]Man(b1-4)GlcNAc(b1-4)GlcNAc
# Summary of the method: as §1
# Man(a1-3)[Man(a1-6)]Man = target: Man(a1-3)[Man(a1-6)]Man
# Summary of the method: as §1
# Man(b1-4)GlcNAc = target: Man(b1-4)GlcNAc
# Summary of the method: as §1
# [21] = target: Neu5Ac(a2-3)Gal(b1-4)GlcNAc(b1-3)Gal(b1-4)GlcNAc(b1-3)Gal(b1-4)GlcNAc
# Summary of the method: as §1
# [22] = target: Neu5Ac(a2-6)Gal(b1-4)GlcNAc(b1-3)Gal(b1-4)GlcNAc
# Summary of the method: as §1
# [23] = target: Neu5Ac(a2-6)Gal(b1-4)GlcNAc6S
# Summary of the method: as §1
# [24] = target: Neu5Ac(a2-8)Neu5Ac(a2-3)[GalNAc(b1-4)]Gal(b1-4)Glc
# Summary of the method: as §1
# [25] = target: Neu5Ac(a2-8)Neu5Ac(a2-8)Neu5Ac
# Summary of the method: as §1
# [26] = target: Neu5Gc(a2-3)Gal(b1-3)[Fuc(a1-4)]GlcNAc
# Summary of the method: as §1
binder,measurement,setting,value
"DGL (Dioclea grandiflora), P08902 (protein) ADTIVAVELDSYPNTDIGDPNYPHIGIDIKSIRSKSTARWNMQTGKVGTVHISYNSVAKRLSAVVSYSGSSSTTVSYDVDLNNVLPEWVRVGLSATTGLYKETNTILSWSFTSKLKTNSIADENSLHFSFHKFSQNPKDLILQGDAFTDSDGNLELTKVSSSGDPQGNSVGRALFYAPVHIWESSAVVASFDATFTFLIKSPDREPADGITFFIANTDTSIPSGSGGRLLGLFPDAN",glycan array binding signal (z-score),[1],-0.177
same,glycan array binding signal (z-score),[2],-0.169
same,glycan array binding signal (z-score),Fuc(a1-2)Gal(b1-4)Glc6S,-0.172
same,glycan array binding signal (z-score),[3],-0.176
same,glycan array binding signal (z-score),[4],-0.144
same,glycan array binding signal (z-score),[5],-0.168
same,glycan array binding signal (z-score),[6],-0.177
same,glycan array binding signal (z-score),[7],-0.182
same,glycan array binding signal (z-score),[8],-0.072
same,glycan array binding signal (z-score),Fuc(a1-4)GlcNAc,-0.175
same,glycan array binding signal (z-score),[9],-0.175
same,glycan array binding signal (z-score),Gal(a1-3)GalNAc,-0.173
same,glycan array binding signal (z-score),Gal(b1-3)GlcNAc,-0.172
same,glycan array binding signal (z-score),[10],-0.151
same,glycan array binding signal (z-score),[11],-0.161
same,glycan array binding signal (z-score),Gal4S6S(b1-4)GlcNAc,-0.183
same,glycan array binding signal (z-score),[12],-0.176
same,glycan array binding signal (z-score),[13],0.316
same,glycan array binding signal (z-score),GlcNAc(b1-3)Gal,-0.178
same,glycan array binding signal (z-score),[14],-0.183
same,glycan array binding signal (z-score),[15],5.91
same,glycan array binding signal (z-score),[16],9.67
same,glycan array binding signal (z-score),[17],3.48
same,glycan array binding signal (z-score),[18],6.68
same,glycan array binding signal (z-score),[19],7.91
same,glycan array binding signal (z-score),[20],6.41
same,glycan array binding signal (z-score),Man(a1-3)[Man(a1-6)]Man,3.63
same,glycan array binding signal (z-score),Man(b1-4)GlcNAc,-0.186
same,glycan array binding signal (z-score),[21],-0.183
same,glycan array binding signal (z-score),[22],-0.178
same,glycan array binding signal (z-score),[23],-0.179
same,glycan array binding signal (z-score),[24],-0.178
same,glycan array binding signal (z-score),[25],-0.175
same,glycan array binding signal (z-score),[26],-0.179
